# Measured values as given in PubChem BioAssay (NCATS).
# Where “and” joins values, the source holds several entries; their conditions need not be identical. Equal values may be shown once. Results filed as inconclusive are left out. Calls of active or inactive are those of the source. Unless noted, the call rests on the fitted dose curve; in most records, active means well fitted curve in the direction sought with a large enough effect; inconclusive means small, poorly fitted or top-dose-only effect, or another doubt; inactive means no such curve, though single readings can be large; an effect the other way counts as inactive or inconclusive.
# Assays:
# [1] = molecular target: Hexokinase-4 (Homo sapiens) + Glucokinase regulatory protein (Homo sapiens) (UniProt P35557+Q14397); assay: qHTS assay for inhibitors of recombinant human GCK-GKRP interaction: HTRF assay (AID 743207);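 further: 0% = DMSO with GCK present and -100% = DMSO wells lacking GCK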
# Outline: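 Steps: dispense GCK–GKRP complex (5 nM each, GST- and FLAG-tagged) with 2 uM S6P; pin in compounds; add XL665/Eu-cryptate-labelled antibodies; incubate 60 min at room temperature; read time-resolved FRET at 665 and 615 nm.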
# [2] = qHTS Assay for Identifying Gametocytocidal Compounds (AID 743244); further: potency means the concentration at half of the fitted maximal effect;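 on max response: on the % scale 0 is the no-effect control and ±100 the full control effect; actives lower the fluorescent signal which means gametocytes are killed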; conditions: P. falciparum 3D7 stage III-V gametocytes, alamarBlue, 72 h; max response: stronger effect = lower value
# Outline: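 A resazurin-based viability read-out was applied to mature P. falciparum gametocytes: 72 h compound treatment, then 24 h dye incubation, with falling fluorescence signalling gametocytocidal effect.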
# [3] = qHTS profiling for inhibitors of Plasmodium falciparum (3D7) proliferation (AID 743322);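 further: infected erythrocytes exposed to compound for 72 h before lysis; 100% = DMSO vehicle wells and 0% = 0.29 µM artemisinin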; conditions: P. falciparum 3D7 proliferation; at 28.7 µM (top of the series) unless noted
# Outline: (§1)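 Parasite DNA was quantified by SYBR Green I fluorescence (ex 485, em 535 nm) after overnight lysis in saponin/Triton buffer at room temperature. Cultures at 0.3% parasitemia and 2.5% hematocrit were first exposed to compound for 72 h at 37 C; signals were normalised to artemisinin (0.29 uM) and vehicle wells.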
# [4] = qHTS profiling for inhibitors of Plasmodium falciparum (DD2) proliferation (AID 743323; call rule not given here); conditions: lower = more inhibition; at 28.7 µM (top of the series) unless noted
# Outline: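 1536-well qHTS; infected RBCs 0.3% parasitemia/2.5% Hct final; cpd 72 h 37 C 5% CO2; lysis buffer + SYBR Green I, o/n RT dark; FI 485/535; norm. to 0.29 uM artemisinin and DMSO, plate-stack corrected.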
# [5] = qHTS profiling for inhibitors of Plasmodium falciparum (HB3) proliferation (AID 743324); conditions: Plasmodium falciparum HB3 blood-stage proliferation; at 28.7 µM (top of the series) unless noted;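 further: 100% = DMSO vehicle wells and 0% = artemisinin-treated control wells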
# Outline: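 SYBR Green fluorescence (485 ex/535 em) of lysed cultures, incubated overnight at room temperature in the dark, quantifies parasite DNA. Infected erythrocytes at 0.3% parasitemia and 2.5% hematocrit were exposed 72 h; values normalized to DMSO and 0.29 uM artemisinin controls.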
# [6] = qHTS profiling of the MIPE4 collection as inhibitors of Plasmodium falciparum (3D7) proliferation (AID 743344; call rule not given here;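 further: scaled between DMSO vehicle wells and 0.29 µM artemisinin as full inhibition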); conditions: P. falciparum 3D7 in erythrocytes, SYBR Green DNA fluorescence, 72 h; at 28.5 µM (top of the series)
# Outline: as §1
# [7] = qHTS profiling of the MIPE4 collection as inhibitors of Plasmodium falciparum (DD2) proliferation (AID 743345; call rule not given here); conditions: P. falciparum Dd2 in erythrocytes, SYBR Green DNA, 72 h; at 28.5 µM (top of the series) unless noted
# Outline: as §1
# [8] = qHTS profiling of the MIPE4 collection as inhibitors of Plasmodium falciparum (DD2) proliferation (Rep 2) (AID 743346; call rule not given here); conditions: P. falciparum Dd2 in erythrocytes, SYBR Green DNA, 72 h; at 28.5 µM (top of the series)
# Outline: as §1
# [9] = Immunotoxin (SS1P) sensitization/mitigation study. Vehicle arm (DMEM) (AID 1159513; call rule not given here; further: potency means the concentration at half of the fitted maximal effect)
# [10] = qHTS assay for cell viability of HEK293 cells (AID 743288); conditions: ATP luminescence (CellTiter-Glo), 18 h; max response: stronger effect = lower value; further: on the % scale 0 is the no-effect control and ±100 the full control effect; nearly all actives have a fitted effect of over 50% in size
# Outline: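 Quantitative high-throughput screen: compounds were pinned onto parental HEK293 cells (2,000 per well) after a minimum 5 h settling at 37 C, incubated 18 h at 37 C, and intracellular ATP measured by luciferase luminescence.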
# [11] = qHTS profiling of the MIPE4 collection as inhibitors of Plasmodium falciparum (HB3) proliferation (AID 743347; call rule not given here;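 further: plate controls were DMSO vehicle wells for no effect and artemisinin wells for full effect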); conditions: P. falciparum HB3 in erythrocytes, SYBR Green DNA, 72 h; at 28.5 µM (top of the series)
# Outline: as §1
# [12] = qHTS assay for cell viability of the p53RE-bla HCT-116 cell line (AID 743292); further: on the % scale 0 is the no-effect control and ±100 the full control effect; nearly all actives have a fitted effect of over 55% in size
# Outline: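 In this qHTS counter-screen, metabolically competent p53RE-bla HCT-116 cells were counted via their ATP content. Compounds were applied for 16 h at 37 C and luciferase-coupled luminescence was measured.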
# Hexokinase-4 (Homo sapiens) + Glucokinase regulatory protein (Homo sapiens), sequence (P35557 whole entry, looked up): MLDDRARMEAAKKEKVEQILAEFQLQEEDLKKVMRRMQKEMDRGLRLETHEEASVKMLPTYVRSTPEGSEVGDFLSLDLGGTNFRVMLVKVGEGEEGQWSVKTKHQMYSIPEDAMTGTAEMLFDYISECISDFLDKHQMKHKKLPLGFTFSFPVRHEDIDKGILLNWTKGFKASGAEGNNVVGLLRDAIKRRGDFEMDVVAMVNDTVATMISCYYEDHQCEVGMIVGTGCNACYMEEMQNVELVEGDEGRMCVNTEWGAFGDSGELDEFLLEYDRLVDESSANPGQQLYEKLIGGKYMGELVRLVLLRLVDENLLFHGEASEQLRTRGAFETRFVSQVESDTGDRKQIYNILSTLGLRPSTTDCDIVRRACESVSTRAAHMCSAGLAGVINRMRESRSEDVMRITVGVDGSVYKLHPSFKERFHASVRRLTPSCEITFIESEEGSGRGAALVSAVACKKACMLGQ
# Hexokinase-4 (Homo sapiens) + Glucokinase regulatory protein (Homo sapiens), sequence (Q14397 whole entry, looked up): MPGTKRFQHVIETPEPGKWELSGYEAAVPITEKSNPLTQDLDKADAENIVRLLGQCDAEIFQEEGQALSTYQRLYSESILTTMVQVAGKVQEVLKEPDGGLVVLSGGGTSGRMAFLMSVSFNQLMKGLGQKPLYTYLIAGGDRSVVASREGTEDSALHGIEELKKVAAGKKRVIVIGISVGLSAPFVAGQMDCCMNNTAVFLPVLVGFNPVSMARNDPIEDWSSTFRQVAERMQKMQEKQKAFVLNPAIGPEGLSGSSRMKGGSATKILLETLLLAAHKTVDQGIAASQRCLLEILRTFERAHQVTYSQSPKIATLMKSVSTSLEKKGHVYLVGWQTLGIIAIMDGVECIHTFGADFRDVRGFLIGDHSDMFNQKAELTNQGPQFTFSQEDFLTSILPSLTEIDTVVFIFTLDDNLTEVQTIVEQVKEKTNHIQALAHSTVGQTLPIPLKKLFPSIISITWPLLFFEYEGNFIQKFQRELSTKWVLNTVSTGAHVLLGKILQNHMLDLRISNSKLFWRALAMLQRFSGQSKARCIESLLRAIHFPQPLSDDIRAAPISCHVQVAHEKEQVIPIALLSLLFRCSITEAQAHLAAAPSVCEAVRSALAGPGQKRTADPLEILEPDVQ
structure (smiles),measurement,setting,value
CC(C)NC(C)Cc1ccc(I)cc1 (centres undefined),outcome,[1],inactive
same,max response,[2],8.77% (inactive)
NCCc1c[nH]c2ccc(O)cc12,outcome,[1],inactive
same,max response,[2],9.61% (inactive)
CNCCc1c[nH]c2ccc(O)cc12,outcome,[1],inactive
Cc1nccc2c1[nH]c1ccccc12,outcome,[1],inactive
same,max response,[2],22.2% (inactive)
Cc1c(C(=O)Nc2cccc(C(F)(F)F)c2)cc(-c2ccccc2)n1CCCN1CCOCC1,max response,[2],12.4% (inactive)
same,remaining parasite growth % (stronger effect = lower value),[3],8.32%
same,"activity, percent of control",[4],17.4%
same,"remaining proliferation (% of control), lower = more inhibition",[5],9.01%
same,"parasite growth, % of DMSO control",[6],19.9%
same,"parasite growth remaining, % of DMSO control (lower = more inhibition)",[7],69.6%
same,"parasite growth, % of control (lower = inhibition)",[8],16.5%
same,Potency,[9],23.5 µM (active)
CCCN1CCC[C@H](c2cccc(O)c2)C1,outcome,[1],inactive
same,max response,[2],-8.29% (inactive) and 20.7% (inactive)
CS(=N)(=O)CC[C@H](N)C(=O)O (some centres undefined),outcome,[1],inactive
same,max response,[2],-10.6% (inactive)
CNCCc1ccc(O)c(O)c1,outcome,[1],inactive
CC(=O)[C@H]1CCC2C3CC[C@H]4C[C@H](O)CC[C@]4(C)C3CC[C@@]21C (some centres undefined),outcome,[1],inactive
same,max response,[2],27.5% (inactive)
O=C(O)[C@@H]1CCN1,outcome,[1],inactive
same,max response,[2],23.1% (inactive)
O=C(O)c1ccc(O)c2ncc(N3CCOCC3)cc12,Potency,[2],9.35 µM (active)
same,"activity, percent of control",[4],35.5%
same,"remaining proliferation (% of control), lower = more inhibition",[5],35.5%
same,"parasite growth remaining, % of DMSO control (lower = more inhibition)",[7],37%
same,Potency,[9],inactive
C[C@@H](N)Cc1cnc[nH]1,outcome,[1],inactive
same,max response,[2],1.66% (inactive)
CCCN1CCO[C@@H]2c3cc(O)ccc3OC[C@H]21,outcome,[1],inactive
same,max response,[2],-5.59% (inactive) and 5.71% (inactive)
c1ccc(C2(c3ccccc3)CC2C2=NCCN2)cc1 (centres undefined),outcome,[1],inactive
same,max response,[2],-4.94% (inactive) and 21.7% (inactive)
C#CCOC(=O)C1=CCCN(C)C1,outcome,[1],inactive
same,max response,[2],10.6% (inactive)
NCc1cc(=O)[nH]o1,outcome,[1],inactive
same,max response,[2],24.8% (inactive)
O=C(O)CC[N+](=O)[O-],outcome,[1],inactive
same,max response,[2],13% (inactive)
CCCN(CCC)[C@@H]1CCc2ccc(O)cc2C1,outcome,[1],inactive
same,max response,[2],10.7% (inactive)
C[C@]12N[C@H](Cc3ccccc31)c1ccccc12,outcome,[1],inactive
same,max response,[2],-6.68% (inactive) and -2.83% (inactive) and -7.09% (inactive)
Cn1cnc(CCN)c1,outcome,[1],inactive
same,max response,[2],33.2% (inactive)
S=C(NC1CCCCC1)N1CCC(c2cnc[nH]2)CC1,outcome,[1],inactive
same,max response,[2],16.5% (inactive)
NC(=O)CN1CC(O)CC1=O (centres undefined),outcome,[1],inactive
same,max response,[2],-2.78% (inactive) and 8.87% (inactive)
O=C1CCCN1CC#CCN1CCCC1,outcome,[1],inactive
same,max response,[2],30.9% (inactive)
O=C(Cc1ccc(Cl)c(Cl)c1)N1CCCCC1CN1CCCC1 (centres undefined),outcome,[1],inactive
same,max response,[2],17.1% (inactive)
O=C(O)Cc1cnc[nH]1,outcome,[1],inactive
same,max response,[2],3.18% (inactive)
CN[C@@H]1C[C@@H](c2ccc(Cl)c(Cl)c2)c2ccccc21,outcome,[1],inactive
CC(Cc1ccc(O)cc1)NCC(O)c1cc(O)cc(O)c1 (centres undefined),outcome,[1],inactive
NC1CCc2cc(O)c(O)cc2C1 (centres undefined),outcome,[1],inactive
same,max response,[2],20.3% (inactive)
C[C@@H]1O[C@H](C[N+](C)(C)C)C[C@H]1O,outcome,[1],inactive
same,max response,[2],7.91% (inactive)
COc1cc(C(O)CN)ccc1O (centres undefined),outcome,[1],inactive
same,max response,[2],2.34% (inactive)
C[N+]1(C)C2CCC1CC(OC(=O)C(CO)c1ccccc1)C2 (centres undefined),outcome,[1],inactive
same,max response,[2],23.1% (inactive) and 28.3% (inactive)
Clc1ccc(C(c2ccc(Cl)cc2)n2cc[n+](CC(OCc3ccc(Cl)cc3Cl)c3ccc(Cl)cc3Cl)c2)cc1 (centres undefined),Potency,[2],1 µM (active)
CC1(N2CCC(n3c([C@@H]4CCCNC4)nc4ccccc43)CC2)CCCCCCC1,"parasite growth, % of DMSO control",[6],5.01%
same,"parasite growth remaining, % of DMSO control (lower = more inhibition)",[7],11.2%
same,"parasite growth, % of control (lower = inhibition)",[8],19.4%
CCCCCC[C@H]1C(=O)O[C@H](C)[C@H](NC(=O)c2cccc(NC=O)c2O)C(=O)O[C@@H](C)[C@@H]1OC(=O)CC(C)C,max response,[10],-27.4% (inactive)
same,"parasite growth remaining, % of DMSO control (lower = more inhibition)",[7],17.3%
same,"parasite growth, % of control (lower = inhibition)",[8],14.5%
same,"growth, % of control",[11],26.2%
COC(=O)[C@@H](N)CCCN=C(N)N[N+](=O)[O-],outcome,[1],inactive
same,max response,[2],6.28% (inactive)
same,"parasite growth, % of DMSO control",[6],91.3%
same,"parasite growth remaining, % of DMSO control (lower = more inhibition)",[7],94.8%
same,"parasite growth, % of control (lower = inhibition)",[8],82%
same,"growth, % of control",[11],92.1%
NC1CC1c1ccccc1 (centres undefined),outcome,[1],inactive
same,max response,[2],14.3% (inactive)
same,"parasite growth, % of DMSO control",[6],95.6%
same,"parasite growth remaining, % of DMSO control (lower = more inhibition)",[7],17.6%
same,"parasite growth, % of control (lower = inhibition)",[8],105%
same,"growth, % of control",[11],109%
CN(C)NC(=O)CCC(=O)O,max response,[10],1.56% (inactive) and -3.81% (inactive)
same,Potency,[12],inactive
same,"parasite growth remaining, % of DMSO control (lower = more inhibition)",[7],101%
same,"parasite growth, % of control (lower = inhibition)",[8],141%
same,"growth, % of control",[11],106%
NC(CP(=O)(O)O)C(=O)O (centres undefined),outcome,[1],inactive
same,max response,[2],4% (inactive)
CC=C(C)C(=O)O[C@H]1C(C)=C2[C@@H]3OC(=O)[C@@](C)(O)[C@@]3(O)[C@@H](OC(=O)CCC)C[C@](C)(OC(C)=O)[C@@H]2[C@@H]1OC(=O)CCCCCCC,"parasite growth, % of DMSO control",[6],15.2%
same,"parasite growth remaining, % of DMSO control (lower = more inhibition)",[7],8.2%
same,"parasite growth, % of control (lower = inhibition)",[8],16.2%
Clc1cnc(Oc2ccc(Oc3ncc(Cl)cc3Cl)cc2)c(Cl)c1,outcome,[1],inactive
same,max response,[2],17.9% (inactive)
same,max response,[10],-12.9% (inactive)
same,Potency,[12],inactive
O=C1C=CC[C@@H]2[C@H]3CCCN4CCC[C@@H](CN12)[C@@H]34,"parasite growth, % of DMSO control",[6],101%
same,"parasite growth remaining, % of DMSO control (lower = more inhibition)",[7],99.7%
same,"parasite growth, % of control (lower = inhibition)",[8],86.7%
